High-throughput results: PubChem BioAssay, National Center for Advancing Translational Sciences (NCATS)
Rows were chosen to be rich in hits. Some 10% of all compounds tested hit in one or more screens of this group.
Six1-Eya2 inh – blocks human Six1 binding to Eya2; Q15475+O00167; AlphaScreen GST-Six1/His-Eya2 binding, biochemical; stronger effect = lower value; activity change, % (no concentration beside the values); 360,000 tested, 0.56% active; in the data active means activity change below about -65%; inconclusive means mostly about -30% to -63%; further: on the % scale 0 is the no-effect control and ±100 the full control effect
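AlphaScreen with GST-Six1 and His-Eya2 (5X mix: 250 nM and 500 nM), glutathione donor and nickel acceptor beads; buffer 50 mM Tris pH 8.0, 300 mM NaCl, 1 mM TCEP; 1 h at 37 C in the dark.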
CtBP-E1A inh – CtBP/E1A binding inhibition. AlphaScreen GST-E1A/His-CtBP binding, 1536-well; stronger effect = lower value. activity change, % (no concentration beside the values). 340,000 tested, 0.49% active. AID 651724; in the data active means activity change below about -65%; inconclusive means mostly about -30% to -63%; further: on the % scale 0 is the no-effect control and ±100 the full control effect
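AlphaScreen with 125 nM GST-E1A and 125 nM His-CtBP (5X stocks) in Tris pH 8.0, 300 mM NaCl, BSA, Tween 20, TCEP. Compounds preincubated 2 h at 37 deg C, then glutathione donor/nickel acceptor beads added for 1 h at 37 deg C in dark.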
G9a inh – blocks human histone lysine methyltransferase G9a; AID 504332; G9a H3K9 monomethylation, AlphaScreen, 2 h; Potency, µM (highest dose often 102 µM), without a hit: at the highest dose activity, negative = inhibition, hits mostly inhibitors; 350,000 tested, 8.8% active; further: potency means the concentration at half of the fitted maximal effect; on the % scale 0 is the no-effect control and ±100 the full control effect; nearly all actives have a fitted effect of over 75% in size
Target sequence (Q96KQ7 913-1193 limits assumed): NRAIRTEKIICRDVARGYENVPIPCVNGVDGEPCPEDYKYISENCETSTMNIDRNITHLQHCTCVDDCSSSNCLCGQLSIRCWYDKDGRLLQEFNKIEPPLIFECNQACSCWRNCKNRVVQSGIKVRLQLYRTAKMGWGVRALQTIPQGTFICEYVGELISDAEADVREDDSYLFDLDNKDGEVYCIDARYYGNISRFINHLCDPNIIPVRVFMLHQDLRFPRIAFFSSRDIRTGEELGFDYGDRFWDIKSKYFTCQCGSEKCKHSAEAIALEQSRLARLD
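Methyltransferase reactions run at room temperature for 2 h (20 nM enzyme, 500 nM biotin-H3K9 peptide, 20 uM SAM) after a 15 min compound preincubation; product detected by AlphaScreen beads and anti-H3K9me1 antibody.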
BAZ2B inh – inhibitors of human BAZ2B bromodomain | Q9UIF8 | AlphaScreen BAZ2B-H3K14Ac peptide displacement | Potency, µM (titrated, usually from 114 µM), without a hit: at the top dose activity change, negative = inhibition, usual class: inhibitors | 360,000 tested, 4.4% active | AID 504333; further: potency means the concentration at half of the fitted maximal effect; on the % scale 0 is the no-effect control and ±100 the full control effect; nearly all actives have a fitted effect of over 60% in size
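BAZ2B 50 nM plus b-H3(5-23)K14Ac 50 nM, PBS pH 7.4/0.01% Tween-20, 30 min RT; compound added (max 110 uM), 30 min RT; streptavidin donor/Ni-chelate acceptor beads 10 ug/mL final, 20 min dark; AlphaScreen read.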
HP1b chromo inh – HP1-beta chromodomain-methylated histone interaction inhibition; P83916; AlphaScreen HP1-beta / biotin-H3K9me3 peptide binding; Potency, µM (top dose mostly 114 µM), for the others: top-dose activity change, negative = inhibition, most hits filed as inhibitors; 390,000 tested, 0.56% active; AID 540317; further: potency means the concentration at half of the fitted maximal effect; nearly all actives have a fitted effect of over 70% in size
Target sequence (P83916 whole entry, looked up): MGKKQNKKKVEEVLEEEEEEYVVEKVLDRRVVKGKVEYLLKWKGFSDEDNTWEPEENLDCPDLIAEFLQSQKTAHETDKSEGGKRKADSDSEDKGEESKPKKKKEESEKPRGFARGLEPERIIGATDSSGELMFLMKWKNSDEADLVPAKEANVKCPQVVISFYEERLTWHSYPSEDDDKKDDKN
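HP1-beta protein (50 nM final) preincubated 30 min at room temperature with biotinylated H3(1-18)K9me3 peptide (50 nM) in PBS pH 7.4, 0.01% Tween-20, then compound added for 30 min. AlphaScreen streptavidin donor/nickel chelate acceptor beads (10 ug/mL final), 30 min dark, luminescence read.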
JMJD2A Tudor inh – inhibitors of human JMJD2A Tudor domain. Potency, µM (series often up to 114 µM), without a hit: at the highest dose activity change, negative = inhibition, usual class: inhibitors. 390,000 tested, 4.4% active. AlphaScreen JMJD2A-Tudor / H3K4me3 peptide binding; further: potency means the concentration at half of the fitted maximal effect; on the % scale 0 is the no-effect control and ±100 the full control effect; nearly all actives have a fitted effect of over 50% in size
Active calls of the source: *; ? = inconclusive; nt = no result given; [ ] = another dose, or the depositor's remark. Unless noted, the call rests on the fitted dose curve; in most records, active means well fitted inhibition curve with a large enough effect; inconclusive means small, poorly fitted or top-dose-only effect; inactive means no such curve, though single readings can be large or run the other way.

SMILES	Six1-Eya2 inh	CtBP-E1A inh	G9a inh	BAZ2B inh	HP1b chromo inh	JMJD2A Tudor inh
Cc1occc(=O)c1OC(=O)Nc1ccc(Cl)c(Cl)c1	12	5	?	-1%	5%	25µM*
COc1ccc(C2c3c(oc4ccccc4c3=O)C(=O)N2c2nc(C)c(C)s2)cc1 (configuration not stated)	nt	nt	9%[59 µM]	?	33%	-13%
CCc1nn(CC(=O)NCc2cccc(OC)c2)c(=O)c2cc3cc(F)ccc3n12	nt	nt	?	1%	21%	-10%
Cc1ccc(C(=O)NC2CC3CCCC(C2)N3Cc2ccccc2)cc1 (configuration not stated)	0	5	nt	18%	13%	8%[57.1 µM]
Cc1cc2n(n1)C(c1ccccc1)Nc1ccccc1-2 (configuration not stated)	-2	-10	-15%[59 µM]	-3%	32%	-19%
CN1CCN(c2ccccc2NC(=O)c2ccc(-c3ccccc3[N+](=O)[O-])o2)CC1	?	-30	?	?	-31%	56µM*
COc1ccc(C2=C(Nc3ccc(C)cc3C)c3ccccc3C2=O)cc1	nt	nt	?	-25%	-20%	28µM*
CCOC(=O)c1ccc(NC(=O)c2nc(S(=O)(=O)Cc3ccccc3)ncc2Cl)cc1	2	-9	22µM*	-29%	-11%[57 µM]	-16%
CCC(=O)N1CCc2cc(Br)cc(S(=O)(=O)CCC(=O)Nc3ccc(C)c(C)c3)c21	nt	nt	-2%[59 µM]	-1%	24%	-22%
Cc1ccc(-c2nc(=S)c3c(n2Cc2ccco2)CCCC3)cc1	1	-2	-44%[12.7 µM]	-18%	69%	-4%
CCn1cc(C(=O)O)c(=O)c2cc(F)c(N3CCN(C(=S)NC(=O)c4ccccc4F)CC3)cc21	5	7	?	?	7%	?
CCCc1nnc(NC(=O)CSc2ncn[nH]2)s1	12	7	35µM*	-39%	21%	-15%
CSc1nnc(-c2ccco2)c(-c2ccco2)n1	-19	-14	?	20µM*	?	-7%[11.4 µM]
COc1ccc(NC(=O)CN(C)C(=O)c2ccc(-c3ccccc3Cl)o2)cc1	-8	-4	40µM*	-30%	15%	-18%
COc1ccc(C(C)=O)cc1COC(=O)CNC(=O)c1ccc(Cl)cc1	-1	nt	50µM*	-3%	28%	-2%
CCOc1ccc(OCCC(=O)OCC(=O)Nc2cc(OCC)c(N3CCOCC3)cc2OCC)cc1	?	-12	35µM*	?	?	?
CC(=O)N1CCc2c(sc(NC(=O)CN3C(=O)CCC3=O)c2C(N)=O)C1	-8	-12	?	10%	-11%	-23%
COc1cc(OC)cc(-c2nnc(SCC(=O)N3CCC(C)CC3)o2)c1	nt	nt	22µM*	-7%	-3%	-2%
C=C(C)[C@@H]1CC[C@]2(C(=O)O)CC[C@]3(C)[C@H](CCC4[C@@]5(C)CC[C@H](O)C(C)(C)[C@@H]5CC[C@]43C)[C@@H]12 (some centres not stated)	nt	nt	27%[59 µM]	nt	nt	nt
Cc1ccc(C)c(CSc2nc3ncccc3[nH]2)c1	nt	nt	-32%[59 µM]	-9%	26%	-14%
COc1ccc(Br)cc1CNC(=O)c1cc2ccccn2n1	nt	nt	-1%[59 µM]	0%	3%	-35%
Cc1ccccc1-c1ccc2ncnc(NCc3cccnc3)c2c1	nt	nt	-8%[0.501 µM]	nt	nt	nt
CCOc1ccc(CN2CCSCC2)cc1	1	-4	?	?	?	3.5µM*
O=C(NCCc1ccccc1)c1nc2nc(-c3cccs3)cc(C(F)(F)F)n2n1	?	?	-44%[59 µM]	50µM*	50%	?
CCc1ccccc1N(C)C(=O)c1cc2c(=O)oc3ccccc3c2s1	nt	nt	-1%[59 µM]	0%	39%	-2%
SMILES	Six1-Eya2 inh	CtBP-E1A inh	G9a inh	BAZ2B inh	HP1b chromo inh	JMJD2A Tudor inh
CCOC(=O)C1=C(C)OC(N)=C(C#N)C1c1cc(C)sc1C (configuration not stated)	-1	-3	nt	-26%	29%	-11%
NC(=S)n1[nH]c(-c2ccc([N+](=O)[O-])cc2)c(N=Nc2ccc(O)cc2)c1=O	-21	?	56µM*	50µM*	?	?
O=C(CSc1nc2ccccc2n1Cc1ccc(F)c(Cl)c1)N1CCN(c2ccc(F)cc2)CC1	nt	nt	13%[59 µM]	3%	20%	-15%
O=C(CCl)N1N=C(c2ccco2)CC1c1cccs1 (configuration not stated)	-1	-1	10µM*	-5%	16%	-18%
Brc1ccc(CNc2nc3ccccc3n2CCN2CCCCC2)cc1	-23	-9	45µM*	?	27%	-24%
CC(C)C(=O)Nc1cccc(-c2cnc3ccccc3n2)c1	-4	-6	1%	-3%	13%	-11%
Cc1ccc(NC(=O)C2CC(=O)N(c3ccc(OC(C)C)cc3)C2)cc1 (configuration not stated)	nt	nt	8%[59 µM]	-1%	37%	-15%
C=CCc1ccc(OCCCN2CCCC(C)C2)c(OC)c1 (configuration not stated)	0	-6	7.1µM*	79µM*	-25%	3.5µM*
COc1ccc(Cc2nc(-c3cccs3)no2)cc1	26	38	113%	67%	173%	119%
O=C(Nc1ccc(O)c(-c2nc3ccccc3s2)c1)c1cc(=O)c2ccccc2o1	12	20	-6%[59 µM]	-3%	1%	-18%
COc1ccc(C(CCN2CCCC2)c2c(O)cc(OC)cc2OC)cc1 (configuration not stated)	16	19	11%[59 µM]	?	-3%	-24%
COc1ccc(Br)cc1C1Sc2ccccc2NC2=C1C(=O)c1ccccc12 (configuration not stated)	nt	nt	-6%[59 µM]	nt	18%	-8%
Cc1ccc(N2CCN(Cc3nnc(-c4ccc5c(c4)OCO5)o3)CC2)c(C)c1	nt	nt	0%[59 µM]	-2%	24%	19%
COc1cc(/C=N/NC(=O)c2ccccc2)ccc1O	-1	-13	25%	1%	28%	1%
COc1ccc(-n2nc3c(c2NC(=O)COc2cccc(OC)c2)CS(=O)(=O)C3)cc1	-5	3	18µM*	?	-19%	?
